tested on: VDR:RXRa (NR concentration 270 nM, RXRa partner concentration 90 nM); test: PBM binding z-score (relative to random genomic background probes); higher = stronger binding; sequences stand for … in GC…GCGATTGACAGCGTAGAATGAAGG
Method: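 Protein-binding microarray (Agilent 4x180K custom design, double-stranded 60-nt probes: 5' GC cap, 34-nt variable region, 24-nt constant primer region; full probe sequence given). Purified or IVT nuclear receptor:RXRα heterodimers (3:1 NR:RXRα, mostly 270:90 nM) or homodimers were incubated for 1 h in PBS with 2% milk and no ligand, then detected with Alexa488 antibodies. Fluorescence from o1-orientation probes (~5 replicates averaged) was converted to z-scores against 500 random hg19 background probes. Variable regions are seed direct-repeat (DR0–DR5) sites, all their single-nucleotide variants and half-site ablations.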

Question: How did the PBM binding z-score turn out when GTACCAAGGTGAATAGGTCGTGGATGAGTAGGCG was run?
Answer: Its PBM binding z-score is 0.918.

Question: Which PBM binding z-score does the source give for TAGCATAGGTCATGGGCCAGTATACCACGCGAAC here?
Answer: The PBM binding z-score was 3.33.

Question: CAAAGTAGGTCACAGAGGTCAAAGTCCGTGCGTA was tested. Which PBM binding z-score did it give?
Answer: Its PBM binding z-score is 7.99.

Question: TCGCGTAGGTTAGGGGCATTCAGAATGGCGTCGA was tested. Which PBM binding z-score did it give?
Answer: Its PBM binding z-score is 0.397.

Question: With ATATGTAGCTTATCGGGTCATTCAGTTTGCGCAT as the sequence, how does the PBM binding z-score read?
Answer: The PBM binding z-score was 4.71.

Question: How did the PBM binding z-score turn out when TCATATAGGTAAACAGGTGAGAGTCCGTAAGTTA was run?
Answer: The PBM binding z-score was 1.01.

Question: ATATGTAGGTTATCGGGTCTTTCAGTTTGCGCAT was tested. Which PBM binding z-score did it give?
Answer: The PBM binding z-score was 3.12.

Question: With CTCGAAAGGTCGTTCTCAGGTGAGTATACCAAAC as the sequence, how does the PBM binding z-score read?
Answer: Its PBM binding z-score is 3.95.

Question: CCGACTGGGGGAAAGGTTACCATACTCAGTACGA was tested. Which PBM binding z-score did it give?
Answer: Its PBM binding z-score is 1.79.

Question: ATATGTAGGTTAGCTAGGGTCATTCAGACTAGGC was tested. Which PBM binding z-score did it give?
Answer: Its PBM binding z-score is 5.2.

Question: With CGAACTAGGTCAGAACAGGACCGTGAAGGATGAT as the sequence, how does the PBM binding z-score read?
Answer: The PBM binding z-score was -0.102.

Question: CCAGACAGGTGAGAAGGTAACTCACCCTCGATTA was tested. Which PBM binding z-score did it give?
Answer: The PBM binding z-score was 0.0837.

Question: Which PBM binding z-score does the source give for AGAATGAGGTTACCAAACATCAGGGAAACGCTTG here?
Answer: The PBM binding z-score was 1.04.

Question: How did the PBM binding z-score turn out when TCGAGTAGGTTAGGGGCATTCAAAATGGCGTCGA was run?
Answer: The PBM binding z-score was 0.856.

Question: Which PBM binding z-score does the source give for GCTTACGGGTCTAAGGTTATAGCATGAATAGAAT here?
Answer: Its PBM binding z-score is 1.01.

Question: How did the PBM binding z-score turn out when CGTCCAAGGTCATAGGAGGTCAGCGAAGACAGAT was run?
Answer: The PBM binding z-score was 6.6.

Question: With TCTTGTAGATCAAAAGGAGGTTAAGAAAGATCGA as the sequence, how does the PBM binding z-score read?
Answer: Its PBM binding z-score is 0.807.

Question: CGAACTAGGTCATCCATGACAGTGAATACATTGA was tested. Which PBM binding z-score did it give?
Answer: Its PBM binding z-score is 2.45.

Question: GCTCGGATGACAAGGTCAGAGCTTTGTCCGTAGA was tested. Which PBM binding z-score did it give?
Answer: The PBM binding z-score was 0.722.

Question: For CCGGGTAGGTTATGGGGCATTCAGGCAACGGTGA, which PBM binding z-score is on record?
Answer: Its PBM binding z-score is 0.056.

Question: For ATTTCTAGGTAAAGTTCAGTGAAAGATCGATAGA, which PBM binding z-score is on record?
Answer: The PBM binding z-score was 2.11.

Question: How did the PBM binding z-score turn out when CCTACTGGGCCAAAAAGGTCATTGTTGCCGATAA was run?
Answer: Its PBM binding z-score is 4.46.

Question: With ATATGTAGGTTATAGGGTCATTCAGTTTGCGCAT as the sequence, how does the PBM binding z-score read?
Answer: The PBM binding z-score was 5.98.

Question: For CGTCAAAGTTCAACTAAGGTAAGGTAAAGCACGC, which PBM binding z-score is on record?
Answer: The PBM binding z-score was 4.17.

Question: AGAACGAGGGCAATGAGTAGATAGCACGGGTGGC was tested. Which PBM binding z-score did it give?
Answer: Its PBM binding z-score is 1.15.

Question: With TCTATTAGATGAAGGGCAACCGACGAGTCCGTTT as the sequence, how does the PBM binding z-score read?
Answer: Its PBM binding z-score is 1.02.

Question: With GCTTGTACATCAAGGTTAAGAAAGACTAAGCTAA as the sequence, how does the PBM binding z-score read?
Answer: Its PBM binding z-score is 0.208.

Question: For ACTAGCAGGCCTAGTTTGGGTCACTCAAACAAAG, which PBM binding z-score is on record?
Answer: The PBM binding z-score was -0.0369.

Question: For CAGCCTAGGTCAGGGCCAGCATAGGAGGAACGTT, which PBM binding z-score is on record?
Answer: The PBM binding z-score was 0.0584.

Question: With CCTCGGAGGACAACAGGAGATCAGAGCTGCCAGA as the sequence, how does the PBM binding z-score read?
Answer: The PBM binding z-score was -0.616.

Question: With CCTCGGGGGACAGAAGGTCAGAGCTGTCCGCTTT as the sequence, how does the PBM binding z-score read?
Answer: Its PBM binding z-score is 2.3.

Question: Which PBM binding z-score does the source give for CCTACCGGGCCATCAGGTCATTGATATCAACGTT here?
Answer: Its PBM binding z-score is 1.83.

Question: CCTTACGGGGCACTCCAGGTTATAGCATCGGAGT was tested. Which PBM binding z-score did it give?
Answer: Its PBM binding z-score is 0.0326.

Question: ACTAGCAGGCCAAGGGTCACTCTAGATTAGTCCG was tested. Which PBM binding z-score did it give?
Answer: Its PBM binding z-score is 2.58.

Question: TCATATAGGTAAATGCTAGGTGAAAGTGCGATCT was tested. Which PBM binding z-score did it give?
Answer: The PBM binding z-score was 0.984.

Question: How did the PBM binding z-score turn out when TCGAGTAGGTTAGTCTGGGCATTCAGCCAACATA was run?
Answer: Its PBM binding z-score is -0.0618.

Question: Which PBM binding z-score does the source give for CGAACTAGGTCAAGGTCAGTGAATCTCCGCACGC here?
Answer: The PBM binding z-score was 3.19.

Question: For TCTTGTAGATCAATAGAGGTTGAGAAAGTGCGCT, which PBM binding z-score is on record?
Answer: The PBM binding z-score was 0.789.

Question: For GCACCAAGGTGAATAGGTCGTTGATGAGTAGGCG, which PBM binding z-score is on record?
Answer: Its PBM binding z-score is 0.503.

Question: CCGACTGGGGCATAAGGTTCCCATAAGCCAGCCC was tested. Which PBM binding z-score did it give?
Answer: The PBM binding z-score was -0.0761.
